Screening data from PubChem BioAssay.
Hits are enriched below; roughly 2% of the tested compounds scored in any of these assays.
KDM4E inh – qHTS Assay for Inhibitors of Human Jumonji Domain Containing 2E (JMJD2E) | Lysine-specific demethylase 4E (Homo sapiens), B2RXH2 | JMJD2E catalytic domain, FDH-coupled NADH fluorescence (FDH is formaldehyde dehydrogenase) | Potency, µM (series often up to 57.1 µM), most hits filed as inhibitors | hit rate 1.6% among 230,000 | AID 2147, 2009; active = well fitted inhibition curve with a large enough effect, not every such curve was filed as active; inconclusive = small, poorly fitted or top-dose-only effect, or another doubt; inactive = no such curve, though single readings can be large or run the other way; also: nearly all actives have a fitted effect of over 50% in size
Target sequence (B2RXH2 1-337 limits assumed): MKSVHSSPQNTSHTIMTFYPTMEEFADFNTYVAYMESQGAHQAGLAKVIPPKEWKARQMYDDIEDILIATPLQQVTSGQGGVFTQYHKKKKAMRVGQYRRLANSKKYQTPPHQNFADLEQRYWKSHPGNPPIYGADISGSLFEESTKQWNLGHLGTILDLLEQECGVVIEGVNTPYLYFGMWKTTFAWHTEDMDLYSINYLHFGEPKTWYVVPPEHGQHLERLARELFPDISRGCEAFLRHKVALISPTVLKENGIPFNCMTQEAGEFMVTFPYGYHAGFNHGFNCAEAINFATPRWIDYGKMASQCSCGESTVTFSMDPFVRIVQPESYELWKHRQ
TR SRC2 fluor cs – Total Fluorescence Counterscreen for Inhibitors of the Interaction of Thyroid Hormone Receptor and Steroid Receptor Coregulator 2 | TRb/SRC2 Texas Red total fluorescence interference | Potency, µM (highest dose often 106 µM) | hit rate 0.29% among 280,000 | AID 1479, 2009; active = well fitted curve in either direction with a large enough effect; inconclusive = small, poorly fitted or top-dose-only effect
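Human TRβ ligand-binding domain (0.6 uM) and Texas Red SRC2 peptide (20 nM) in Tris buffer with 1 uM T3 and 5% DMSO were incubated with pinned compound for 5 hr at ambient temperature. Total fluorescence was computed as S + 2P (555/632 nm).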
FBPA coupling cs – qHTS Assay for Inhibitors of Fructose-1,6-bisphosphate Aldolase from Giardia Lamblia: Coupling assay counterscreen | activity change, negative = inhibition, % at 58.2 µM, hits read low | AID 2472, 2010 | hit rate 0.67% among 290,000 | coupling enzyme system counterscreen, AmpLite Red fluorescence; in the data active = activity change below about -30%
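First, compound is pin-transferred into glyceraldehyde-3-phosphate coupling-enzyme reagent at 57.5 uM final and held 10 min at RT. Next, substrate, coupling system and AmpLite Red are added. After 20 min RT, fluorescence (525/598 nm) is read.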
HTT ATP protect – qHTS Multiplex Assay to Identify Dual Action Probes in a Cell Model of Huntington: Cytoprotection (ATP); PC12 HTT-Q103 induced, cytoprotection, ATP luminescence, 40 h; Potency, µM (doses to about 56.4 µM), hits mostly activators; hit rate 0.14% among 230,000; also: nearly all actives have a fitted effect of over 45% in size
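Cells were plated at 1500 per well in phenol red-free DMEM with 5% equine and 5% calf serum. Tebufenozide (100 nM final) and compounds were added, then ATPlite reagent, and luminescence was read.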
HttQ103 aggreg – qHTS Multiplex Assay to Identify Dual Action Probes in a Cell Model of Huntington: Aggregate Formation (GFP); PC12 HttQ103-GFP aggregates, Acumen cytometry, 40 h; AID 1688, 2009; hit rate 1.1% among 220,000; Potency, µM (series often up to 46.1 µM), usual class: inhibitors; also: nearly all actives have a fitted effect of over 60% in size
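Inducible Q103 Huntingtin exon 1–GFP PC12 line, 1500 cells/well in phenol red free DMEM with 5% equine and 5% calf serum. Tebufenozide 100 nM induced expression; compounds titrated; aggregates quantified by cytometry.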
TRb-SRC2 inh – qHTS for Inhibitors of the Interaction of Thyroid Hormone Receptor and Steroid Receptor Coregulator 2 | Thyroid hormone receptor beta (Homo sapiens), P10828 | Potency, µM (series often up to 106 µM), actives largely listed as inhibitors | hit rate 0.065% among 280,000 | TRbeta-SRC2 peptide binding, fluorescence polarization; receptor liganded with 1 µM T3; also: nearly all actives have a fitted effect of over 50% in size
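A fluorescence polarization screen tested compounds at multiple concentrations against complex formation between 0.6 uM TRb ligand-binding domain and 20 nM Texas Red SRC2 peptide, with 1 uM T3 present; readout after 5 hr.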
Each line names hits and unclear results; the compound was inactive in the other large screens; ! = a repeat was not active; [ ] = another dose, or the depositor's remark. Unless noted, calls follow the shape of the dose curve; as a rule, active = well fitted curve in the direction sought with a large enough effect; inconclusive = small, poorly fitted or top-dose-only effect, or another doubt; inactive = no such curve, though single readings can be large; an effect the other way counts as inactive or inconclusive.

COc1ccc(-c2nc3c(c4c2C[C@H](c2ccccc2)OC4)CN(C(=O)c2cc(I)ccc2F)CC3)c(C)c1	none (no result: HttQ103 aggreg)
CCCCOc1ccc(C2C(=O)N(C3CCCCC3)CC(=O)N2CCCC)cc1 (centres undefined)	none (no result: KDM4E inh, FBPA coupling cs, HTT ATP protect, HttQ103 aggreg)
COC(=O)/C(=C/Nc1ccc(O)cc1)[N+](=O)[O-]	KDM4E inh inconclusive, FBPA coupling cs -36, TRb-SRC2 inh inconclusive
COc1ccc(S(=O)(=O)NCCCC(=O)Nc2ccc(Sc3ccc(N)cc3)cc2)cc1	none (no result: KDM4E inh, HTT ATP protect, HttQ103 aggreg)
Cc1ccc(Nc2c(-c3ccccn3)nc3ccc(C)cn23)cc1	HttQ103 aggreg 11µM
COC(=O)[C@@H]1[C@@H]2C[C@H]3c4[nH]c5cc(OC)ccc5c4CCN3C[C@@H]2C[C@H](OC(=O)c2cc(OC)c(OC)c(OC)c2)[C@H]1OC	KDM4E inh 10µM (no result: HttQ103 aggreg)
CCc1ccc(-n2nc(C)c3c(C)cc(=O)n(Cc4nc(-c5ccccc5)oc4C)c32)cc1	none (no result: KDM4E inh, FBPA coupling cs, HTT ATP protect, HttQ103 aggreg)
COc1ccccc1CN1C[C@@H]2C[C@@H](c3ccc(C)cc3)N3CCC[C@@]23C1=O	none
CCOc1ccc2nc(NC(=O)c3cc(=O)c4ccc(C)cc4o3)sc2c1	none (no result: KDM4E inh, FBPA coupling cs, HTT ATP protect, HttQ103 aggreg)
O=C(Cn1c(=O)[nH]c2ccccc2c1=O)N1CCN(Cc2ccc3c(c2)OCO3)CC1	none (no result: KDM4E inh, TR SRC2 fluor cs, HTT ATP protect, HttQ103 aggreg, TRb-SRC2 inh)
N#Cc1cccc(NC(=O)CSc2ccc3c4c(cccc24)C(=O)c2ccccc2-3)c1	HttQ103 aggreg 7.9µM
C[C@@H](CCc1ccc(O)cc1)NCCc1ccc(O)c(O)c1	KDM4E inh 20µM (no result: HttQ103 aggreg)
COCc1cc([C@@H]2C[C@H]3CN(c4ccccc4)C(=O)[C@]34CCCN24)ccc1OC	HttQ103 aggreg 32µM
O=[N+]([O-])c1ccc2nc[nH]c2c1	none (no result: KDM4E inh, FBPA coupling cs, HttQ103 aggreg)
COc1ccc2oc(=O)c(-c3nnc(-c4ccc(C)cc4)o3)cc2c1	TR SRC2 fluor cs 20µM[quencher] (no result: KDM4E inh, FBPA coupling cs, HTT ATP protect, HttQ103 aggreg)
OC1(c2ccc(Cl)c(C(F)(F)F)c2)CCN(CCCC(c2ccc(F)cc2)c2ccc(F)cc2)CC1	none (no result: KDM4E inh, HTT ATP protect, HttQ103 aggreg)
CC(NC(=O)CCCCCCN1C(=O)c2ccccc2C1=O)c1ccc2c(c1)CCCC2 (centres undefined)	HttQ103 aggreg 10µM
Cc1cccc(C(=O)Nc2sc(C)c(-c3ccccc3)c2C#N)c1	KDM4E inh inconclusive, HttQ103 aggreg 22µM
NCCCCCCCCCCCC(=O)O	none (no result: KDM4E inh, FBPA coupling cs, HTT ATP protect, HttQ103 aggreg)
N#Cc1nc(NCCCO)nc(Nc2ccccc2)n1	none (no result: KDM4E inh, TR SRC2 fluor cs, HTT ATP protect, HttQ103 aggreg, TRb-SRC2 inh)
COc1cccc(Nc2ncnc3ccccc23)c1	HttQ103 aggreg inconclusive
Cc1ccc(Cn2cnc3nc4c(cc3c2=O)CC(C)CC4)cc1 (centres undefined)	none (no result: KDM4E inh, FBPA coupling cs, HTT ATP protect, HttQ103 aggreg)
O=C(CN1C(=O)c2cccc3cccc(c23)C1=O)N1CCN(Cc2ccc3c(c2)OCO3)CC1	KDM4E inh inconclusive, HttQ103 aggreg 17.8µM
COc1ccc2cc3c(N)nn(C(=O)C4CCC(C(C)(C)C)CC4)c3nc2c1 (centres undefined)	HttQ103 aggreg 10µM (no result: HTT ATP protect)
CC(=O)[C@H]1[C@@H]2C(=O)N(c3cccc(Cl)c3)C(=O)[C@@H]2[C@H]2c3ccccc3C=CN21	KDM4E inh inconclusive, FBPA coupling cs -36
CCc1cccc(C)c1NC(=O)c1cc(C)oc1C	HttQ103 aggreg 1.3µM
O=C(NC1CCCCC1)C(c1ccc(F)cc1)N(Cc1ccco1)C(=O)CN1C(=O)c2ccccc2S1(=O)=O (centres undefined)	HttQ103 aggreg 22µM
CCOC(=O)N1CCN(S(=O)(=O)c2ccc(C(=O)NNc3nc4c(C)cc(C)cc4s3)cc2)CC1	none (no result: HTT ATP protect)
